High-throughput results from PubChem.
aSyn UTR act – Activators via SNCA 5'UTR binding, MLPCN; alpha-synuclein 5'UTR reporter, activators screen; activity score, % (tested at 7.5 µM), hits read low; 7.1% of 300,000 active; in the data active = activity score below about -60%
Active calls of the source: *. These entries were drawn from the full list.

SMILES | aSyn UTR act
Cc1ccc(C(=O)Nc2cccnc2)cc1Cl | -172*
CCC(=O)NC(c1ccc(OC)cc1)c1cc(Cl)c2cccnc2c1O (stereo unspecified) | 81
Cc1ccc(C(=O)Nc2cc(Cl)ccc2OC(=O)c2ccc(C)cc2)cc1 | -227*
Cn1ncc2c(Nc3ccc4ccccc4c3)ncnc21 | -164*
c1ccc(CC2CCN(C3=Nc4cccc5cccc3c45)CC2)cc1 | -95*
CCC(Sc1nc2n[nH]c(C)c2c(=N)n1-c1cccc(Cl)c1C)C(=O)N(CC)CC (stereo unspecified) | 51
COc1ccc2nc(NNC(=O)c3cc(=O)c4ccccc4o3)sc2c1 | -88*
CC1CCN(C(=O)CSc2nnc(-c3cccs3)o2)CC1 | -79*
Cc1nc(-c2ccccc2)sc1-c1ccnn1C | -111*
COc1ccc(/C=C/C(=O)c2cc(F)ccc2OC(=O)c2ccccc2)cc1OC | 67
CCOC(=O)N/N=C\c1ccccc1OC/C=C/c1ccccc1 | -95*
CC(=O)Nc1cccc(NC(=O)Nc2ccc(C)c(Cl)c2)c1 | -118*
CN(C)c1ccc(/C=N/NC(=O)c2sccc2-n2cccc2)cc1 | -150*
CNC(=O)/C(C#N)=C/c1ccc(-c2ccc(OC)cc2[N+](=O)[O-])o1 | -76*
Cc1nc2ccc(N=NC3=C(O)CC(C)(C)CC3=O)cc2s1 | -77*
Cc1sc(NC(=O)C2C3CCC(O3)C2C(=O)O)nc1-c1ccc(CC(C)C)cc1 (stereo unspecified) | -139*
Cc1ccc(NC(=S)NCCC2=CCCCC2)cc1 | -137*
Clc1cccc(/C=N/N2CCN(Cc3ccccc3)CC2)c1 | -91*
CC1(C)CCC(=O)N2CC[C@H]3C[C@H](OC(=O)Nc4ccc(Br)cc4)C[C@@H]1[C@H]32 | -68*
CC(C)Oc1ccc(C(=O)Nc2ccc([N+](=O)[O-])cc2)cc1 | -211*
O=C(Nc1nc2cc3c(cc2s1)OCCO3)C1=COCCO1 | 99
CSc1nnc(-c2ccc(Cl)cc2Cl)o1 | -120*
COCc1cc(C)nc2sc(C(=O)Nc3ccccc3F)c(N)c12 | -82*
CC(=O)Nc1ccc(-c2nnc(SCC(=O)c3ccc4c(c3)Cc3ccccc3-4)n2C)cc1 | -62*
Cc1ccc(-n2nnnc2SCC(=O)Nc2sc(C)c(C)c2C#N)cc1C | -71*
SMILES | aSyn UTR act
CC1CCN(c2ncnc3c2cnn3-c2ccccc2)CC1 | -119*
O=C(Nc1nc(-c2ccccc2)cs1)c1ccco1 | -98*
O=C(NCc1cccs1)c1cc2c(s1)CCCC2 | -142*
N#Cc1c(C(F)(F)F)cc(-c2ccc(Cl)c(Cl)c2)nc1SCCN1CCOCC1 | -64*
COc1cc(OC)c(C(=O)O/N=C(\N)c2ccc(C)cc2)cc1OC | -66*
O=C(Nc1ccc(F)c(F)c1)c1ccc2c(c1)OCO2 | -156*
O=C(CSc1nnnn1C1CCCC1)c1ccc2c(c1)OCCO2 | -102*
O=C(C1CC1)N1CCN(c2nc3ccccc3s2)CC1 | -84*
Cc1ccc(C)c(NC(=O)/C(C#N)=C/c2cn(CC(=O)NCc3ccco3)c3ccccc23)c1 | 58
Cc1nc(NC(=O)c2csc3ccccc23)sc1C | -141*
O=C(N/N=C/c1cn(-c2cccs2)nc1-c1ccccc1)c1ccccc1Cl | -63*
COc1ccccc1OCC(=O)Nc1ccc2c(c1)OCO2 | -96*
Cc1nnsc1S(=O)(=O)Cc1ccccc1C(F)(F)F | -76*
CCCOc1ccc(-c2nc(-c3ccc(N)cc3)cs2)cc1 | -123*
Nc1nnc(SCC(=O)c2ccc3ccccc3c2)s1 | -135*
O=C(CC1SC(N2CCCC2)=NC1=O)Nc1ccc(C(=O)Nc2ncccc2O)cc1 (stereo unspecified) | -266*
COc1ccc(NC(=O)Nc2ccccc2OC)cc1 | -96*
Cc1ccc(SCC(=O)Nc2ccc(N3CCN(C)CC3)c(F)c2)cc1 | -82*
CN(C)/C=N/c1nc(-c2ccc3c(c2)OCO3)cs1 | -171*
CC(C)(C)C1CCc2c(sc(NC(=O)c3cccs3)c2C(N)=O)C1 (stereo unspecified) | -158*
CCOc1ccc(-n2nc3ccc(NC(=O)CC)cc3n2)cc1 | -120*
CCCCc1ccc(-c2csc(/C(C#N)=C\c3ccco3)n2)cc1 | -106*
C=CCN1C=CC(=C/C=C(/C#N)C(=O)OCC)C=C1 | -138*
COCCN1CCN(C(=O)c2cc(COc3ccc(Cl)cc3OC)on2)CC1 | -120*
c1ccc(-c2n[nH]c(-c3ccccn3)n2)nc1 | -63*
SMILES | aSyn UTR act
CC(=O)Nc1ccc(-c2cn3ccsc3n2)cc1 | -71*
O=C(Nc1ccccc1C(=O)Nc1ccc2c(c1)OCO2)c1ccco1 | -74*
COc1ccc(CCC(=O)Nc2sccc2C#N)cc1 | -156*
c1ccc(N2CCN(c3nc4ccccc4[nH]3)CC2)nc1 | -136*
CCOC(=O)c1cnc(-n2nc(C)cc2C)nc1NNc1ncc(-c2ccccc2)cn1 | 83
Cc1ccc(NC(=O)CSc2ccccc2NC(=O)c2ccccc2)cc1Cl | -78*
Nn1c(SCc2ccccc2)nnc1-c1ccccn1 | -70*
COc1ccc(-c2cc(C(=O)NCC3CCCO3)c3cc(C)ccc3n2)cc1 (stereo unspecified) | -67*
